Reference: ChEMBL document CHEMBL1961873, “Compounds: GSK PKIS; Assays: Nanosyn kinase panel” (2012)

Assays:
[1] = target: Tyrosine-protein kinase receptor UFO (Homo sapiens) (UniProt P30530); conditions: at 1 µM
[2] = target: Tyrosine-protein kinase Blk (Homo sapiens) (UniProt P51451); conditions: at 0.1 µM
[3] = target: Tyrosine-protein kinase Blk (Homo sapiens) (UniProt P51451); conditions: at 1 µM
[4] = target: T1, Cytoplasmic tyrosine-protein kinase BMX (Homo sapiens) (UniProt P51813); conditions: at 0.1 µM
T1 sequence (whole entry): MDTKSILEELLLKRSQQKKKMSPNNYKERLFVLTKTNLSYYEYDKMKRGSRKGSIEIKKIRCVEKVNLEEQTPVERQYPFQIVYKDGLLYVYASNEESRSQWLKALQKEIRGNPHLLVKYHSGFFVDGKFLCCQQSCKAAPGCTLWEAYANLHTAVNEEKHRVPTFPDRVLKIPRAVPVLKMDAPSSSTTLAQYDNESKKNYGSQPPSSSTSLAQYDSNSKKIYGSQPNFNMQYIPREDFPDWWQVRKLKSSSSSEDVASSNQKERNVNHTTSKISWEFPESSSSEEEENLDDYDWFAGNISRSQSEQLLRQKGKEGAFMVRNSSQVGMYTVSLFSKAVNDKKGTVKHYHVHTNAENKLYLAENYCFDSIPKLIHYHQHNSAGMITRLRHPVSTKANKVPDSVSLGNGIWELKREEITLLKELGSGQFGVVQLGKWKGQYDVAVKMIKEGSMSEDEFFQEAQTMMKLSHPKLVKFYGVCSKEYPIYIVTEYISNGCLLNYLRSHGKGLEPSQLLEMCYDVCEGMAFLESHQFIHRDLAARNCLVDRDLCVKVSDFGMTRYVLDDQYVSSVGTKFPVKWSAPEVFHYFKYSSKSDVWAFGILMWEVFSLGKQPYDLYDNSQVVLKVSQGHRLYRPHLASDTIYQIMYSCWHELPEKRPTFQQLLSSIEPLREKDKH

[5] = target: T1, Cytoplasmic tyrosine-protein kinase BMX (Homo sapiens); conditions: at 1 µM
[6] = target: Protein-tyrosine kinase 6 (Homo sapiens) (UniProt Q13882); conditions: at 0.1 µM
[7] = target: Protein-tyrosine kinase 6 (Homo sapiens) (UniProt Q13882); conditions: at 1 µM
[8] = target: Tyrosine-protein kinase BTK (Homo sapiens) (UniProt Q06187); conditions: at 0.1 µM
[9] = target: Tyrosine-protein kinase BTK (Homo sapiens) (UniProt Q06187); conditions: at 1 µM
[10] = target: Tyrosine-protein kinase CSK (Homo sapiens) (UniProt P41240); conditions: at 0.1 µM
[11] = target: Tyrosine-protein kinase CSK (Homo sapiens) (UniProt P41240); conditions: at 1 µM
[12] = target: T2, Discoidin domain-containing receptor 2 (Homo sapiens) (UniProt Q16832); conditions: at 0.1 µM
T2 sequence (whole entry): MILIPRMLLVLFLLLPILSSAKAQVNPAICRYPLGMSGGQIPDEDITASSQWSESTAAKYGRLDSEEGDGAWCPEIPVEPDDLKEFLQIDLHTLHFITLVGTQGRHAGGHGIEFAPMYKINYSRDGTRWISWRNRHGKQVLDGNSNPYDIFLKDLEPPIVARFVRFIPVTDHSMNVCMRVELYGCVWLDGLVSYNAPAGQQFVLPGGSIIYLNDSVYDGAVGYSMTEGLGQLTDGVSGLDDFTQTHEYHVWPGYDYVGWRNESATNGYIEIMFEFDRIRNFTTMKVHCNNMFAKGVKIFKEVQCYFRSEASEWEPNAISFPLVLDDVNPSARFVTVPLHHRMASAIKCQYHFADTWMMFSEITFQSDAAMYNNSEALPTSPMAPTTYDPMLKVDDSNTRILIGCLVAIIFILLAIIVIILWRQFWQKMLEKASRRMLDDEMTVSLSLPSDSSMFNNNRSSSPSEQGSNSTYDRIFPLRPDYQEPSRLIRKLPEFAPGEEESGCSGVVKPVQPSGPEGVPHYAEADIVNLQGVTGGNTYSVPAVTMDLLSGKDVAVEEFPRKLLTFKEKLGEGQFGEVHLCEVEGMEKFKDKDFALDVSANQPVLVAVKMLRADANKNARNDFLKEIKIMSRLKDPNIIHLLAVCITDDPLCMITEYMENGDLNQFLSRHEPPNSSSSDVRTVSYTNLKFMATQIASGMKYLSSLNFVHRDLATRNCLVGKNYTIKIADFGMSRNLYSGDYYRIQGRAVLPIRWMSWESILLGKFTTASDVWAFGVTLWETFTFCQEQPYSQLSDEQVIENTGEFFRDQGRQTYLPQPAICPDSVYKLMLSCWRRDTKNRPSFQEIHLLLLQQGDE

[13] = target: T2, Discoidin domain-containing receptor 2 (Homo sapiens); conditions: at 1 µM
[14] = target: Epidermal growth factor receptor (Homo sapiens) (UniProt P00533); conditions: at 0.1 µM
[15] = target: Epidermal growth factor receptor (Homo sapiens) (UniProt P00533); conditions: at 1 µM
[16] = tested on: Epidermal growth factor receptor (Homo sapiens), P00533 [L858R]; conditions: at 0.1 µM
[17] = tested on: Epidermal growth factor receptor (Homo sapiens), P00533 [L858R]; conditions: at 1 µM
[18] = tested on: Epidermal growth factor receptor (Homo sapiens), P00533 [L861Q]; conditions: at 0.1 µM
[19] = tested on: Epidermal growth factor receptor (Homo sapiens), P00533 [L861Q]; conditions: at 1 µM
[20] = tested on: Epidermal growth factor receptor (Homo sapiens), P00533 [T790M]; conditions: at 0.1 µM
Chain of Epidermal growth factor receptor (Homo sapiens), P00533 [T790M] (P00533 whole entry T790M): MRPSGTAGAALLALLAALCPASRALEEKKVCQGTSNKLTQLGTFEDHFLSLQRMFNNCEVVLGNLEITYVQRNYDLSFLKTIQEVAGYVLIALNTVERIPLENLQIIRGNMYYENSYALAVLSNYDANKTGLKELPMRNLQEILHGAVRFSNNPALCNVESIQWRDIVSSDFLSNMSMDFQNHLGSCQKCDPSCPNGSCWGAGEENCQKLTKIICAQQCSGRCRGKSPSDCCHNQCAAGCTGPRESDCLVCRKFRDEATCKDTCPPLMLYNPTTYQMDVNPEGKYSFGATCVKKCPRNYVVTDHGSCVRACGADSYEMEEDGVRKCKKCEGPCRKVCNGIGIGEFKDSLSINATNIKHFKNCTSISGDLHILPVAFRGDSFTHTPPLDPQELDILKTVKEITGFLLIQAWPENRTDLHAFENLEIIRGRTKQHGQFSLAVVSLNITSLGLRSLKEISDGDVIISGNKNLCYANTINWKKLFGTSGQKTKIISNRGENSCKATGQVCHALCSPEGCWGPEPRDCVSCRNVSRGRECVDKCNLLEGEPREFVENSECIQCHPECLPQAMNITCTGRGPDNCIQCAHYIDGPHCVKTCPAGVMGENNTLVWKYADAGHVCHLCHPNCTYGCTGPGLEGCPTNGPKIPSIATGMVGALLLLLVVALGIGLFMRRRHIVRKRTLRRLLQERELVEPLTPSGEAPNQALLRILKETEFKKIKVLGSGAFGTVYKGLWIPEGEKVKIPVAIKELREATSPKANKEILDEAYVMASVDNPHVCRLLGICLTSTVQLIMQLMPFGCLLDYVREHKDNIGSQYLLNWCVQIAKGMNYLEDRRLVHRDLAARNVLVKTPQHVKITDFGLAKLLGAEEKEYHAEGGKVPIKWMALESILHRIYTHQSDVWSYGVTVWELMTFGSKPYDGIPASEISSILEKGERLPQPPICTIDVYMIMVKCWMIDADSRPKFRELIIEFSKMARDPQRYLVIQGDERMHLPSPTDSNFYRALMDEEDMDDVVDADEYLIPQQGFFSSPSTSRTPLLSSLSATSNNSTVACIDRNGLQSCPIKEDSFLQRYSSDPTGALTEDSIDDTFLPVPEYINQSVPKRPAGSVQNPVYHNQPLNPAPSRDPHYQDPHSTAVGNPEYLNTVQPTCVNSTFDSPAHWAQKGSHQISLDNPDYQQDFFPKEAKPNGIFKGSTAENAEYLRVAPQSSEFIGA

Chain of Epidermal growth factor receptor (Homo sapiens) (P00533 whole entry): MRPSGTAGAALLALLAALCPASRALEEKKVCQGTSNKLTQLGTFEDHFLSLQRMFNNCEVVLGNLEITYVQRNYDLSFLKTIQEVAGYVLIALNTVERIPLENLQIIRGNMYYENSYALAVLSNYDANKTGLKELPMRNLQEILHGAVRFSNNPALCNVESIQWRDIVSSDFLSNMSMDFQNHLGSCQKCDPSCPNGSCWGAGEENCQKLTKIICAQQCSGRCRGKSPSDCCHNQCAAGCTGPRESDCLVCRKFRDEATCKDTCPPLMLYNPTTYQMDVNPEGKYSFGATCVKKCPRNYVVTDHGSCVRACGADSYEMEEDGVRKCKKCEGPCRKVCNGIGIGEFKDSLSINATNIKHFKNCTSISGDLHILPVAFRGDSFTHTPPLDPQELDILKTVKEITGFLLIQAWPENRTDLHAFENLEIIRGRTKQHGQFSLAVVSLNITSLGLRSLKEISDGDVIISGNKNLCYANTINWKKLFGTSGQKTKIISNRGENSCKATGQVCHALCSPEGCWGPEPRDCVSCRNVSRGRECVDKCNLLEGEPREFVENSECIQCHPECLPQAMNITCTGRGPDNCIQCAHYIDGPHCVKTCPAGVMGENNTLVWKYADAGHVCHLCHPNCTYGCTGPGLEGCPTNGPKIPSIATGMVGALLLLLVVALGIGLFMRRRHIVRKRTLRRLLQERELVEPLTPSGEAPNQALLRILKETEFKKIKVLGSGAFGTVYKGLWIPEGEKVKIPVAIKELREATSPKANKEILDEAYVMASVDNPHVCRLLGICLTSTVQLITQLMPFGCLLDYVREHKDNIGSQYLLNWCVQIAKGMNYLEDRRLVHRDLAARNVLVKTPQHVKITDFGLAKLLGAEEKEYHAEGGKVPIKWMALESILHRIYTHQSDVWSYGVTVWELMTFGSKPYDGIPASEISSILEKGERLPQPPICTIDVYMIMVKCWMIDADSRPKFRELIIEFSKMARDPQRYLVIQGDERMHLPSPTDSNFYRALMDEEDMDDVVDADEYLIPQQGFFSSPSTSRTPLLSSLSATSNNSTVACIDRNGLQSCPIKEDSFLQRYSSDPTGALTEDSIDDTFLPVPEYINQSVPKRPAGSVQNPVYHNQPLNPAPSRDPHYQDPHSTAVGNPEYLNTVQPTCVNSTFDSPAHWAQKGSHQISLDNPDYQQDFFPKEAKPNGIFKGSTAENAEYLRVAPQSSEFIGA
Chain of Epidermal growth factor receptor (Homo sapiens), P00533 [L858R] (P00533 whole entry L858R): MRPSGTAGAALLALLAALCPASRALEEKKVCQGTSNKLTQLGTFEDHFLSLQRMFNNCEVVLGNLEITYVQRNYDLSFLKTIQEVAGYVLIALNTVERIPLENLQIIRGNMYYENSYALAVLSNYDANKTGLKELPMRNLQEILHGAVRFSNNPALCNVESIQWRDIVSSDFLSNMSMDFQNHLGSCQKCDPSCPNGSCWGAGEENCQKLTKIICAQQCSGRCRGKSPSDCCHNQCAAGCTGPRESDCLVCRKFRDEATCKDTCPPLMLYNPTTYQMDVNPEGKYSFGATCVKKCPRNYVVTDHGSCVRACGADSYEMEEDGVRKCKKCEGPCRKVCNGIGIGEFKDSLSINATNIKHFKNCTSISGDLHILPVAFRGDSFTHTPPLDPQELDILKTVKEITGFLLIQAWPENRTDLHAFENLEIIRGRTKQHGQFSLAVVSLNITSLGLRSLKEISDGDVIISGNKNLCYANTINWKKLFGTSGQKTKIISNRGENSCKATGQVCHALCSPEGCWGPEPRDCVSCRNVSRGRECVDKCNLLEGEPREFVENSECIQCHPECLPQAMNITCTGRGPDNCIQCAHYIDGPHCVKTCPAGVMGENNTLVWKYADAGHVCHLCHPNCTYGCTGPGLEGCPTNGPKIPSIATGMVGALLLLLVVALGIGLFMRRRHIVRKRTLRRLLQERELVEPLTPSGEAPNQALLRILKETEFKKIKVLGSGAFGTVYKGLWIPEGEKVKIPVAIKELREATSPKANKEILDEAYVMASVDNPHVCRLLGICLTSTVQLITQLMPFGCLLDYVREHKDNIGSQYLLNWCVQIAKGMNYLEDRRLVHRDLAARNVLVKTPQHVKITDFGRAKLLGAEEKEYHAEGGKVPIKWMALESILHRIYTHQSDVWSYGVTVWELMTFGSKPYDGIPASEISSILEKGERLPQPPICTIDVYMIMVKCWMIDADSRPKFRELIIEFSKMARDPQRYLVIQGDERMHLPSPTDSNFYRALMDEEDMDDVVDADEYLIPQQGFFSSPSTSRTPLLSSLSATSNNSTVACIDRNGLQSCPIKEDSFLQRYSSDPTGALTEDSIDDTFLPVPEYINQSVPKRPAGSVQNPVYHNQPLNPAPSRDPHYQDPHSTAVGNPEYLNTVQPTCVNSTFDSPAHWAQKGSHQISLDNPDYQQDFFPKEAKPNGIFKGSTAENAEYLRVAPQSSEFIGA
Chain of Protein-tyrosine kinase 6 (Homo sapiens) (Q13882 whole entry, looked up): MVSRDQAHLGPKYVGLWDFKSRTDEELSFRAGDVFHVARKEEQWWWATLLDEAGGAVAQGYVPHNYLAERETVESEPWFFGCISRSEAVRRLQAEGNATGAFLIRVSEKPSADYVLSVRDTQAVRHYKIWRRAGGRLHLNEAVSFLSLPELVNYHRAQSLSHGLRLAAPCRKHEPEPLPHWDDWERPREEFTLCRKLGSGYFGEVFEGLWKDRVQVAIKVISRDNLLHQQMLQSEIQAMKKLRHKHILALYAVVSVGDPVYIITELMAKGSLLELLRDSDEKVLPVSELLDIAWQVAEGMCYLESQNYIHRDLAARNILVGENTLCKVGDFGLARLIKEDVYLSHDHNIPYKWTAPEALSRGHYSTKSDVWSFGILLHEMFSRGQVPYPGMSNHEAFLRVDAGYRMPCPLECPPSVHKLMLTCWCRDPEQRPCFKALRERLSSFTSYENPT
Chain of Tyrosine-protein kinase CSK (Homo sapiens) (P41240 2-450 limits assumed): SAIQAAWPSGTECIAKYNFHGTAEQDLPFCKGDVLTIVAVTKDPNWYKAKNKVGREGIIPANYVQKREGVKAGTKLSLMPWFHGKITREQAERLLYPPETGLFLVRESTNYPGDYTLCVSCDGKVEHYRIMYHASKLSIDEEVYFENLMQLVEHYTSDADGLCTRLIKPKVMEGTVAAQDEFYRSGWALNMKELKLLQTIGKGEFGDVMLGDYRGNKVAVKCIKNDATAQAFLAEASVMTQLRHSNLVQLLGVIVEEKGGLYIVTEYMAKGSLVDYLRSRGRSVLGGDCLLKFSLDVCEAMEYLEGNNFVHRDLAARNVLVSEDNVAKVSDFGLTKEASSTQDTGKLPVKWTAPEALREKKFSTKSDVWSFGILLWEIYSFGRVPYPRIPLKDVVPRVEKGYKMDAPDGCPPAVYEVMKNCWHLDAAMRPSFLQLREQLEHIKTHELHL
Chain of Tyrosine-protein kinase Blk (Homo sapiens) (P51451 2-505 limits assumed): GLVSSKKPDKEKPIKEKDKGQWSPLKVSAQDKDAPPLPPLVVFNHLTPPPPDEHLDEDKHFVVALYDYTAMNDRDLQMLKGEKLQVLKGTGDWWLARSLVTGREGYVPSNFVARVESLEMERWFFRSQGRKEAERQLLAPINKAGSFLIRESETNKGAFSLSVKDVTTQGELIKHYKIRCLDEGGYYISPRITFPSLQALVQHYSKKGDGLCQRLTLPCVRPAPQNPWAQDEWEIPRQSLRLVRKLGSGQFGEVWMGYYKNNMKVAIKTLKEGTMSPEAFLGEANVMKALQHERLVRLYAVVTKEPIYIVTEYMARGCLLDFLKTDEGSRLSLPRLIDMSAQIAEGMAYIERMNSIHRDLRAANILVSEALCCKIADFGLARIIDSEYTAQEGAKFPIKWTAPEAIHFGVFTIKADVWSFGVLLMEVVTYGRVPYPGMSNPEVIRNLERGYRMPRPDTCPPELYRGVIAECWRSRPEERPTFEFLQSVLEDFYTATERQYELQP

SMILES | inhibition [1] [%] | inhibition [2] [%] | inhibition [3] [%] | inhibition [4] [%] | inhibition [5] [%] | inhibition [6] [%] | inhibition [7] [%] | inhibition [8] [%] | inhibition [9] [%] | inhibition [10] [%] | inhibition [11] [%] | inhibition [12] [%] | inhibition [13] [%] | inhibition [14] [%] | inhibition [15] [%] | inhibition [16] [%] | inhibition [17] [%] | inhibition [18] [%] | inhibition [19] [%] | inhibition [20] [%]
NC(=O)c1ccc(Oc2nccc(-c3c(-c4ccc(F)cc4)ncn3C3CCNCC3)n2)cc1 | -8.36 | 3.48 | 3.04 | 5.3 | 7.95 | 3.36 | 6.07 | -0.49 | 0.73 | 3.03 | 4.26 | 0.13 | 0.3 | 0.48 | 1.21 | 3.13 | 2.9 | 2.71 | 5.43 | 2.31
Cc1nnc(-c2ccc(C)c(-c3ccc(C(=O)NCc4ccc(Cl)cc4)cc3)c2)o1 | -7.1 | -0.28 | 0.7 | 2.05 | 1.64 | 2.2 | 6.8 | -1.06 | -4.02 | 3.38 | 5.62 | 0.22 | -0.21 | -3.58 | -0.27 | 1.36 | 2.71 | 2.71 | 1.09 | 0.7
CCC(=O)Nc1ccc(C)c(-c2ccc(C(=O)NCC3CC3)cc2)c1 | -3.83 | 1.71 | 3.32 | 1.57 | 3.88 | 4.7 | 5.22 | -0.35 | 0.22 | 2.98 | 4.34 | 1.85 | 2.57 | 6.56 | 6.12 | 2.49 | 5.47 | 3.28 | 4.44 | 0.82
NS(=O)(=O)c1ccc(N/N=C2\C(=O)Nc3ccc(C(=O)NCCCn4ccnc4)cc32)cc1 | 3.27 | 2.75 | 12.2 | 10.2 | 8.26 | 4.87 | 6.65 | -1.04 | 0.06 | 2.76 | 6.51 | 0.72 | 1.93 | 3.44 | 5.59 | 0.2 | 6.95 | 1.73 | 5.08 | 2.53
CN(C)CCOc1ccc(-c2cc(-c3ccc4c(c3)CCC4=NO)c(-c3ccncc3)o2)cc1 | 2.27 | -0.19 | 6.21 | -1.43 | 1.43 | 1.76 | 15 | 0.42 | 2.57 | -2.53 | -1.46 | 0.26 | 1.8 | 4.94 | 7.65 | -0.5 | 7.4 | -0.03 | 4.41 | -1.42
Fc1ccc(-c2ncn(CCCN3CCOCC3)c2-c2ccncc2)cc1 | 1.84 | -0.04 | 1.04 | 1.9 | -0.36 | -4.64 | -0.48 | -0.91 | 2.71 | -2.06 | -6.18 | 0.11 | -0.13 | 0.44 | 1.09 | -0.51 | -2.87 | -1.64 | -2.82 | -1.82
O=C(Nc1n[nH]c2cc(-c3ccccc3)ccc12)C1CC1 | -6.73 | 1.88 | 6.79 | 4.11 | 4.88 | 2.71 | 6.62 | 1.13 | 2.12 | 2.97 | 4.74 | 1.43 | 5.94 | 3.06 | 6.49 | 2.84 | 5.13 | 4.05 | 0.82 | 2.65
O=C(Nc1n[nH]c2nc(-c3ccc(O)cc3)c(Br)cc12)C1CC1 | -7.01 | 4.29 | 15.4 | 3.85 | 13.4 | 3.18 | 11.1 | -0.08 | 0.5 | 8.35 | 10.9 | 2.17 | 4.12 | 5.76 | 6.97 | 5.48 | 9.71 | 6.22 | 7.61 | 4.95
O=C1NC(=O)C(c2cccc(Cl)c2)=C1Nc1ccc(Cl)c(C(=O)O)c1 | -3.02 | 2.33 | 0.47 | 8.42 | 2.62 | 3.64 | 5.12 | -0.87 | 0.33 | 1.29 | 1.91 | 3.06 | 4.88 | 1.44 | 2.17 | 1.51 | 5.24 | 1.41 | 2.94 | 1
CCS(=O)(=O)c1ccc(OC)c(Nc2ncc(-c3ccccc3Cl)o2)c1 | 1.78 | 2.51 | 15.7 | -1.76 | 3.11 | -0.35 | 5.66 | 2.72 | 2.31 | 1.15 | 1.96 | 3.73 | 8.46 | -0.49 | 0.66 | -1.25 | 7.46 | 2.33 | 1.22 | 1.78
c1ccc(Oc2ccc(Nc3ncc(-c4ccccc4)o3)cc2)cc1 | -0.31 | 1.93 | 2.96 | -4.27 | 1.54 | -5.64 | -0.31 | -0.86 | 0.56 | 4.92 | 1.07 | 0.51 | 0.6 | 1.92 | 3.79 | 1.22 | 0.93 | 1.49 | 3.06 | 0.57
COc1ccc2cc(-c3c(-c4ccncc4)nc(-c4ccc([S+](C)[O-])cc4C)n3C)ccc2c1 (stereo not given) | 1.82 | -0.17 | 4.39 | 0.28 | 0.8 | 24.7 | 81.2 | -0.17 | 0.66 | -0.71 | -1.23 | -2.64 | -4.31 | 2.02 | 7.54 | -1.17 | 5.96 | -0.12 | 9.44 | -0.7
Clc1ccc(CNc2nccc(-c3cnn4ncccc34)n2)cc1 | 2.45 | 1.31 | 3.34 | -1.56 | 2.62 | 0.74 | 3.52 | 0.65 | 1.7 | 3.92 | 2.58 | 1.86 | 4.61 | 0.75 | 3.24 | 3.13 | 5.2 | -1.04 | 0.71 | 0.11
